Experimental data: PubChem BioAssay (Tox21)
Records with an inconclusive call do not appear. A call without a number means that no potency is given here. Calls of active or inactive are those of the source. Unless noted, calls follow the shape of the full dose curve.

Tests used:
[1] = Nuclear factor erythroid 2-related factor 2/antioxidant responsive element (Nrf2/ARE) small molecule agonists: qHTS cell viability counter screen in human keratinocytes (AID 1919968; active = well fitted curve in the direction sought with a large enough effect in the repeat runs; an effect the other way counts as inactive or inconclusive; also: nearly all actives have a fitted effect of over 55% in size; also: potency is read from the fitted curve at half-maximal effect)
Summary of the method: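 After a 5 h attachment period, ARE-reporter keratinocytes were dosed with compounds in DMSO and then cultured 23 h at 37 C. Cell viability came from CellTiter-Fluor signal read after a further 1 h.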

[2] = Nuclear factor erythroid 2-related factor 2/antioxidant responsive element (Nrf2/ARE) small molecule agonists: luciferase reporter gene qHTS assay in human keratinocytes (AID 1919969); also: nearly all actives have a fitted effect of over 35% in size; also: potency is read from the fitted curve at half-maximal effect
[3] = target: Gonadotropin-releasing hormone receptor (Homo sapiens) (UniProt P30968); experiment: Human gonadotropin-releasing hormone receptor (GnRHR) small molecule agonists, calcium flux assay in GnRHR-HEK293 cells (AID 1920063); also: nearly all actives have a fitted effect of over 35% in size; also: potency is read from the fitted curve at half-maximal effect
Summary of the method: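 We seeded human GnRHR-expressing HEK293 cells for 18 hours, loaded them with calcium dye for an hour at 37 C, added test compounds, and recorded fluorescence intensity kinetically for three minutes.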

[4] = target: KiSS-1 receptor (Homo sapiens) (UniProt Q969F8); experiment: Human kisspeptin (KISS1R) small molecule agonists, calcium flux assay in KISS1R-HEK293 cells (AID 1920064; active = well fitted curve in the direction sought with a large enough effect in the repeat runs; an effect the other way counts as inactive or inconclusive; also: potency is read from the fitted curve at half-maximal effect)
Summary of the method: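 Kinetic calcium assay, 1 s sampling over 3 min at Ex/Em 480/540, in HEK293 cells engineered with human KISS1R; compounds delivered in DMSO after 1 h dye loading.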

[5] = G protein-coupled receptor (GPCR) small molecule agonists, calcium flux assay: HEK293 wild type cell line counter screen (AID 1920065); also: potency is read from the fitted curve at half-maximal effect
Summary of the method: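 Calcium-sensitive dye, loaded 1 h at 37 C into cells cultured 18 h, reports compound-evoked calcium release as fluorescence (Ex/Em 480/540), measured over 3 min. Agonist mode; 15-point titrations, triplicate.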

[6] = p53 small molecule agonists, cell-based qHTS assay with human liver microsomes: qHTS cell viability counter screen (AID 1963579); also: nearly all actives have a fitted effect of over 45% in size
Summary of the method: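 Cells carrying the p53 response-element beta-lactamase reporter are treated for 16 h at 37 C with test compounds in the presence of human liver microsomes and NADPH (both 0.5 mg/mL final); ATP-based CellTiter-Glo luminescence then reports viability.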

[7] = p53 small molecule agonists, cell-based qHTS assay with rat liver microsomes: qHTS cell viability counter screen (AID 1963580); also: nearly all actives have a fitted effect of over 45% in size
Summary of the method: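 HCT-116 p53RE-bla, 4,000 cells/well, 5 h pre-incubation; cpd + rat liver microsomes 0.5 mg/mL + NADPH 0.5 mg/mL (final); 16 h, 37 C; CellTiter-Glo, 30 min RT; luminescence.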

[8] = p53 small molecule agonists, cell-based qHTS assay: qHTS cell viability counter screen (AID 1963581); also: nearly all actives have a fitted effect of over 45% in size; also: potency is read from the fitted curve at half-maximal effect
Summary of the method: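 Following 5 h attachment, HCT-116 p53RE-bla cells took up compound for 16 h at 37 C; the reporter was read with B/G FRET substrate (2 h RT), and viability then via CellTiter-Glo ATP luminescence.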

[9] = target: 5-hydroxytryptamine receptor 2A (Homo sapiens) (UniProt P28223); experiment: 5-hydroxytryptamine receptor 2A (HTR2A) small molecule antagonists, cell-based qHTS assay (AID 1963586); also: nearly all actives have a fitted effect of over 45% in size; also: potency is read from the fitted curve at half-maximal effect
Summary of the method: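 Antagonist-mode intracellular calcium assay: DOI (4 nM) added after 5 min compound pre-incubation at room temperature to dye-loaded HTR2A-CHO cells. Fluorescence followed for 3 min, sampled every second.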

[10] = target: 5-hydroxytryptamine receptor 2A (Homo sapiens) (UniProt P28223); experiment: 5-hydroxytryptamine receptor 2A (HTR2A) small molecule agonists, cell-based qHTS assay (AID 1963587); also: nearly all actives have a fitted effect of over 30% in size; also: potency is read from the fitted curve at half-maximal effect
Summary of the method: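 Kinetic calcium-flux fluorescence (2 min, 1 sec intervals) after compound addition in agonist mode. HTR2A-CHO cells were cultured 18 h, then dye-loaded 1 h at 37 C.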

[11] = target: Muscarinic acetylcholine receptor M1 (Homo sapiens) (UniProt P11229); experiment: Cholinergic receptor muscarinic 1 (CHRM1) small molecule antagonists, cell-based qHTS assay (AID 1963588); also: nearly all actives have a fitted effect of over 40% in size; also: potency is read from the fitted curve at half-maximal effect
Summary of the method: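 CHRM1-CHO calcium-flux assay, antagonist mode. Cells were seeded 18 h, dye-loaded 1 h at 37 C and given compound for 5 min at RT, then acetylcholine was added at 50nM. FDSS fluorescence was read 3 min; 15 concentrations, three runs.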

[12] = target: Muscarinic acetylcholine receptor M1 (Homo sapiens) (UniProt P11229); experiment: Cholinergic receptor muscarinic 1 (CHRM1) small molecule agonists, cell-based qHTS assay (AID 1963589); also: nearly all actives have a fitted effect of over 35% in size; also: potency is read from the fitted curve at half-maximal effect
Summary of the method: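 Measures agonist-induced intracellular calcium rise. Stable human CHRM1 CHO line, 1 h dye load at 37 C, compounds from DMSO, kinetic fluorescence read.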

[13] = cAMP Responsive Elements (CRE) small molecule agonists, cell-based qHTS assay (AID 1963590)
Summary of the method: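 A CRE-responsive beta-lactamase reporter in HEK 293T cells was used. Treatment ran 3 h at 37 C; detection used LiveBLAzer B/G FRET substrate for 2 h at room temperature.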

[14] = cAMP Responsive Elements (CRE) small molecule antagonists, cell-based qHTS assay (AID 1963591; active = well fitted inhibition curve with a large enough effect in the signal ratio in the repeat runs, not every such curve was filed as active; the % refers to the signal ratio)
Summary of the method: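 HEK293T cells carrying a CRE-driven beta-lactamase reporter receive compound and NKH477 (0.25 uM final) for 3 h. Fluorescence from LiveBLAzer B/G FRET substrate is read after 2 h at room temperature.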

[15] = target: Beta-2 adrenergic receptor (Homo sapiens) (UniProt P07550); experiment: Adrenergic beta2 receptor (ADRB2) small molecule antagonists, cell-based qHTS assay (AID 1963592); also: series mostly up to about 92 µM; nearly all actives have a fitted effect of over 50% in size
Summary of the method: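 Cells (CHO, stable ADRB2 overexpression) incubated 18-20hr at 37C; compounds added from DMSO; agonist mix (1nM isoproterenol, 100uM IBMX, 25uM Ro-20-1724) added; 0.5hr RT; d2-cAMP and anti-cAMP-cryptate added; 1hr RT; 665/615 nm read.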

[16] = target: Beta-2 adrenergic receptor (Homo sapiens) (UniProt P07550); experiment: Adrenergic beta2 receptor (ADRB2) small molecule agonists, cell-based qHTS assay (AID 1963593);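 also: CHO cells stably overexpressing human ADRB2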
Summary of the method: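 CHO cells stably over-expressing ADRB2 were plated overnight at 37C, then dosed with compounds plus a stimulation mix containing 100uM IBMX and 25uM Ro-20-1724 for 0.5hr at room temperature. cAMP was measured by HTRF competition, 1hr.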

[17] = target: D(2) dopamine receptor (Homo sapiens) (UniProt P14416); experiment: Dopamine D2 receptor (DRD2) small molecule agonists, cell-based qHTS assay (AID 1963594); also: nearly all actives have a fitted effect of over 35% in size; also: potency is read from the fitted curve at half-maximal effect
Summary of the method: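 cAMP accumulation in DRD2-HEK293 cells measured by HTRF after 1 h detection; compounds added 10 min before NKH477 (200nM […]) forskolin-analogue stimulation, 30 min at room temperature, with Ro20-1724 present at 0.1 mM final.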

[18] = p53 small molecule agonists, cell-based qHTS assay with rat liver microsomes (AID 1963578)
Summary of the method: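 Read-out is beta-lactamase reporter fluorescence (LiveBLAzer, 2 h, room temperature, dark) in p53RE-bla cells treated 16 h at 37 C with compound, rat liver microsomes and NADPH, both 0.5 mg/mL final.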

[19] = p53 small molecule agonists, cell-based qHTS assay (AID 1963582; active = well fitted activation curve with a large enough effect in the signal ratio in the repeat runs, not every such curve was filed as active; the % refers to the signal ratio; also: potency is read from the fitted curve at half-maximal effect)
Summary of the method: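 In this cell-based concentration-response screen, a p53 response element drives beta-lactamase; cells received DMSO-borne compounds after 5 h culture and were incubated a further 16 h before FRET substrate development.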

[20] = target: D(2) dopamine receptor (Homo sapiens) (UniProt P14416); experiment: Dopamine D2 receptor (DRD2) small molecule antagonists, cell-based qHTS assay (AID 1963595; active = well fitted inhibition curve with a large enough effect in the signal ratio in the repeat runs, with a control signal flat; the % refers to the signal ratio; also: potency is read from the fitted curve at half-maximal effect)
Summary of the method: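 Human DRD2 antagonist qHTS measuring cAMP by HTRF. The cells are exposed to compound for 10 min, then to NKH477 (200 nM) and quinpirole (12 nM) for 30 min at RT, with Ro20-1724 (0.1 mM) present throughout.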

5-hydroxytryptamine receptor 2A (Homo sapiens), sequence (P28223 whole entry, looked up): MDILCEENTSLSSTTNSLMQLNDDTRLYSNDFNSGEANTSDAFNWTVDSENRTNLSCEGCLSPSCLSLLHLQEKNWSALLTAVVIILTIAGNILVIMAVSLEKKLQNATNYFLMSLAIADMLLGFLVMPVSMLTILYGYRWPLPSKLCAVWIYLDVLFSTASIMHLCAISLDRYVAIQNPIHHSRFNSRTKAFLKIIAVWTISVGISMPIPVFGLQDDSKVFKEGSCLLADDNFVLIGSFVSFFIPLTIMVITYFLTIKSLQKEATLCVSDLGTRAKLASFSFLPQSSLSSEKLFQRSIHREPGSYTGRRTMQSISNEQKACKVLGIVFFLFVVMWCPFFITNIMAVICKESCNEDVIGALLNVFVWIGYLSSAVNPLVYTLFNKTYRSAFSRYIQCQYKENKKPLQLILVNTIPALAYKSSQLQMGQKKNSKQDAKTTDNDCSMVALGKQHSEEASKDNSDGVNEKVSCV
Muscarinic acetylcholine receptor M1 (Homo sapiens), sequence (P11229 whole entry, looked up): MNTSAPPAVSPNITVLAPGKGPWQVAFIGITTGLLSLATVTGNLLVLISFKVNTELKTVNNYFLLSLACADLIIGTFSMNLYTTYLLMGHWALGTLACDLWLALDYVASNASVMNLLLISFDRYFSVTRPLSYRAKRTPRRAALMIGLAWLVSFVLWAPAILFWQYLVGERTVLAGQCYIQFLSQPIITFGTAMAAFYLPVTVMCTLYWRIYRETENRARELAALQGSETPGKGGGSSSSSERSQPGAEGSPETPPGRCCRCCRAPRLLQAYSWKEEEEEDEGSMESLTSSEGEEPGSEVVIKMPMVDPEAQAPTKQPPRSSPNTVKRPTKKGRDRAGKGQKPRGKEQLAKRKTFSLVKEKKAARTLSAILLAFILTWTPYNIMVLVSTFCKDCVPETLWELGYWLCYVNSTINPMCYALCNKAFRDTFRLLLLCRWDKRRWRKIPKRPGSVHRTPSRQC
Gonadotropin-releasing hormone receptor (Homo sapiens), sequence (P30968 whole entry, looked up): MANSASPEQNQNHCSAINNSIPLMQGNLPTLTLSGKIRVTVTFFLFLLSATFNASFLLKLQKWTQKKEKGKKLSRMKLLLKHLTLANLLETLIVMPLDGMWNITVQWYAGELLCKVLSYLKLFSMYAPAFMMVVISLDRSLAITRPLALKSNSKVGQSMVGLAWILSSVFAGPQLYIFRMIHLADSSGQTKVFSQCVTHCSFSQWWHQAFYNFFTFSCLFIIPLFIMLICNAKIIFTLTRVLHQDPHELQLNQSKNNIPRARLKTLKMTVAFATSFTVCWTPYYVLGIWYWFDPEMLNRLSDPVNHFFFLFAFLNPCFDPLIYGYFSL
Beta-2 adrenergic receptor (Homo sapiens), sequence (P07550 whole entry, looked up): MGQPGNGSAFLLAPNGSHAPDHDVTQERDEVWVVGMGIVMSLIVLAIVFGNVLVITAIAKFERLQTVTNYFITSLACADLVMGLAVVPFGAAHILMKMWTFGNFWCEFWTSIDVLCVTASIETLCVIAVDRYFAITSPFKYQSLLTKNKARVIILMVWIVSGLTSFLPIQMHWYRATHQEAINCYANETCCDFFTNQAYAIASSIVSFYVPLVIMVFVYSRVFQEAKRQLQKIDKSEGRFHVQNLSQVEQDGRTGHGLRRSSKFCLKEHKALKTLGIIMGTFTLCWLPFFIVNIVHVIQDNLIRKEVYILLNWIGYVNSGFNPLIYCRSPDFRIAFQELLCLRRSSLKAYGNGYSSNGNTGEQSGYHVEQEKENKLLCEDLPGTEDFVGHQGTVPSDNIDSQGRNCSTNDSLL
D(2) dopamine receptor (Homo sapiens), sequence (P14416 whole entry, looked up): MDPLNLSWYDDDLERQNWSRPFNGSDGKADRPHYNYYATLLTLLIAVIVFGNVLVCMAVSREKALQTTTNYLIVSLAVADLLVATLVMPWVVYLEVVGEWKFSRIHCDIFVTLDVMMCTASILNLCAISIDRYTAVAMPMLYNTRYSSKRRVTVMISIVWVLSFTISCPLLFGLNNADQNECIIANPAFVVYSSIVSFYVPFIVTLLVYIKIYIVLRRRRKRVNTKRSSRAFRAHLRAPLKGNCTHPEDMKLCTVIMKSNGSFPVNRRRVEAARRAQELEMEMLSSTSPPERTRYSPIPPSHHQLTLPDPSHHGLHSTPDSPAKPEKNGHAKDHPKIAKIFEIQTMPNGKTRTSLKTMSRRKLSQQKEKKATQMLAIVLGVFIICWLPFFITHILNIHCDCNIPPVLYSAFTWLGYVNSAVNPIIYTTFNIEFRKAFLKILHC
KiSS-1 receptor (Homo sapiens), sequence (Q969F8 whole entry, looked up): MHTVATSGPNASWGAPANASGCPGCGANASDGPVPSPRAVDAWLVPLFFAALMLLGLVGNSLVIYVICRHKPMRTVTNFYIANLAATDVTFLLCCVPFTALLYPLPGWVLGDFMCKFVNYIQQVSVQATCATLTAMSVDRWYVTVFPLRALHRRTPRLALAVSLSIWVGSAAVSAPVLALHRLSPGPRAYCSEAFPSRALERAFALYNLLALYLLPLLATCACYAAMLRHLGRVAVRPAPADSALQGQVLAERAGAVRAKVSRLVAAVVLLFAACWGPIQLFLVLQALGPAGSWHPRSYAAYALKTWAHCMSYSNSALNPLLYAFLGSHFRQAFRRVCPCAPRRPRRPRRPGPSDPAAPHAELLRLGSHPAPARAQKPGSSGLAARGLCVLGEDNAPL

Compound | Potency [1] | Potency [2] | Potency [3] | Potency [4] | Potency [5] | Potency [6] | Potency [7] | Potency [8] | Potency [9] | Potency [10] | Potency [11] | Potency [12] | Potency [13] | Potency [14] | Potency [15] | Potency [16] | Potency [17] | Potency [18] | Potency [19] | Potency [20]
BrCCCBr | inactive | inactive | inactive | inactive | inactive | inactive | inactive | inactive | inactive | inactive | inactive | inactive | inactive | inactive | inactive | inactive | inactive |  |  | 
O=[N+]([O-])c1cccc2cccnc12 | inactive | inactive | inactive | inactive | inactive | inactive |  | inactive | inactive | inactive | inactive | inactive | inactive | inactive | inactive | inactive | inactive | inactive | inactive | inactive
CNC(=O)Oc1cc(C)c(SC)c(C)c1 | inactive | inactive | inactive | inactive | inactive | inactive | inactive | inactive |  | inactive | inactive | inactive | inactive |  | inactive |  | inactive |  | inactive | inactive
COP(N)(=S)OC | inactive | inactive | inactive | inactive | inactive | inactive | inactive | inactive | inactive | inactive | inactive | inactive | inactive | inactive | inactive |  | inactive |  | inactive | inactive
CC1=NNC(=O)N(/N=C/c2cccnc2)C1 | inactive | inactive | inactive | inactive | inactive |  | inactive |  | inactive | inactive | inactive | inactive | inactive | inactive | inactive |  | inactive | inactive | inactive | inactive
O=C(O)c1cc[c]([Hg][Cl])cc1 | 48.6 µM (active) | 21.7 µM (active) | inactive | inactive | inactive |  | inactive | inactive | inactive | inactive | inactive | inactive |  |  | inactive |  | inactive | inactive | inactive | 
COc1cc(CC(C)N)cc(OC)c1OC (centres undefined) | inactive | inactive | inactive | inactive | inactive | inactive |  |  | 0.228 µM (active) | 0.265 µM (active) | inactive | inactive | inactive | inactive |  |  |  | inactive | inactive | inactive
C[N+](C)(C)CC1CO1 (centres undefined) | inactive | inactive | inactive | inactive | inactive | inactive | inactive |  | inactive | inactive | inactive |  | inactive | inactive | inactive |  | inactive | inactive | inactive | inactive
CCOC(=O)CCN(SN(C)C(=O)Oc1cccc2c1OC(C)(C)C2)C(C)C | inactive | 61.1 µM (active) | inactive | inactive | inactive | inactive | inactive | inactive |  | inactive | inactive | inactive |  |  | inactive |  | inactive |  | inactive | inactive
Cc1cc2c3c(c1)C(c1ccccc1)=N[C@@H](NC(=O)c1ccncc1)C(=O)N3CC2 | inactive | inactive | inactive | inactive | inactive | inactive | inactive |  | inactive | inactive | inactive | inactive |  |  | inactive |  |  | inactive | inactive | inactive
O=c1oc2ccccc2c(O)c1Cc1c(O)c2ccccc2oc1=O | inactive | inactive | inactive | inactive | inactive | inactive |  |  |  |  |  |  |  | inactive | inactive | inactive | inactive | inactive | 5 µM (active) | inactive
O=[N+]([O-])c1c(Cl)c(Cl)cc(Cl)c1Cl | 43.3 µM (active) | 9.69 µM (active) | inactive | inactive | inactive | inactive |  |  |  | inactive | 11.2 µM (active) | 3.47 µM (active) |  | inactive | inactive |  |  | inactive |  | 
COP(=S)(OC)Oc1ccc([N+](=O)[O-])c(C)c1 | inactive | inactive | inactive | inactive | inactive | inactive | inactive | 0.363 µM (active) |  |  |  | inactive | inactive | inactive | inactive | inactive |  |  | inactive | inactive
NC1=NC(=O)C(c2ccccc2)O1 (centres undefined) | inactive | inactive | inactive | inactive | inactive |  | inactive | inactive |  |  |  |  | inactive | inactive | inactive |  | inactive | inactive | inactive | 
COc1c2c(cc3c1OCO3)CCN(C)C2 | inactive | inactive | inactive | inactive | inactive | inactive | inactive | inactive | 16.3 µM (active) | 1.2 µM (active) | inactive | inactive | inactive | inactive | inactive | inactive | 6.68 µM (active) |  |  | inactive
CN(C)S(=O)(=O)N(SC(F)(Cl)Cl)c1ccccc1 | 13.7 µM (active) | 4.86 µM (active) | 38.9 µM (active) | 54.9 µM (active) | 38.9 µM (active) |  |  |  | inactive |  |  |  |  |  |  |  |  | inactive | inactive | 5.45 µM (active)
